# Inconclusive results are not listed. Calls of active or inactive are those of the source. Unless noted, calls follow the shape of the full dose curve.
# Experiments:
# [1] = qHTS for Inhibitors of the Functional Ribonucleoprotein Complex (vRNP) of Lassa (LASV) Arenavirus: Viability assay - alamar blue signal for LASV Primary Screen (AID 1347083; calls by dose curve; tested in HEK293 reporter line; also: nearly all actives have a fitted effect of over 80% in size; also: potency is read from the fitted curve at half-maximal effect)
# [2] = qHTS for Inhibitors of the Functional Ribonucleoprotein Complex (vRNP) of Lymphocytic Choriomeningitis Arenaviruses (LCMV): Viability assay - alamar blue signal for LCMV Primary Screen (AID 1347085; calls by dose curve; tested in HEK293 reporter line; also: nearly all actives have a fitted effect of over 80% in size; also: potency is read from the fitted curve at half-maximal effect)
# [3] = molecular target: Nucleoprotein (Lymphocytic choriomeningitis virus (strain Armstrong)) (UniProt P09992); experiment: qHTS for Inhibitors of the Functional Ribonucleoprotein Complex (vRNP) of Lymphocytic Choriomeningitis Arenaviruses (LCMV): LCMV Primary Screen - GLuc reporter signal (AID 1347086); also: nearly all actives have a fitted effect of over 70% in size; also: potency is read from the fitted curve at half-maximal effect; as to activity change, negative = inhibition: % is scaled to controls: 0 for no effect and ±100 for the full control effect
# [4] = Primary qHTS to identify inhibitors of SARS-CoV-2 cell entry (AID 1645846); settings: activity change, negative = inhibition: at 57.1 µM (top of the series) unless noted; also: nearly all actives have a fitted effect of over 45% in size; also: potency is read from the fitted curve at half-maximal effect
# How it was run: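 Using luciferase-reporting pseudoviruses carrying Wuhan-Hu-1 spike, the screen tracks entry into stably ACE2-expressing cells over 48 hr. Activity is expressed relative to spike particles versus particles lacking any fusion protein.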
# [5] = Cytotoxicity counterscreen for inhibitors of SARS-CoV-2 cell entry (AID 1645845); also: nearly all actives have a fitted effect of over 50% in size; also: potency is read from the fitted curve at half-maximal effect
# How it was run: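 After a 15 min room-temperature ATPLite 1step step, luminescence reflected ATP remaining in HEK293-ACE2 cells exposed to compound for 1 h plus 48 h at 37 C, with percent activity set by cell and no-cell controls.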
# [6] = Confirmatory qHTS to identify inhibitors of SARS-CoV-2 cell entry (AID 1645844); also: nearly all actives have a fitted effect of over 45% in size; also: potency is read from the fitted curve at half-maximal effect
# How it was run: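 Using stable human ACE2 Expi293F cells, compounds preincubated 1 hr before spike pseudoparticle infection; luciferase signal after 48 hr at 37C, 5% CO2, normalised to spike PP and no-fusion-protein PP wells.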
# [7] = VSVG counterscreen qHTS to identify inhibitors of SARS-CoV-2 cell entry (AID 1645847); also: potency is read from the fitted curve at half-maximal effect; nearly all actives have a fitted effect of over 65% in size
# How it was run: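 Entry of VSV-G pseudotyped particles into human ACE2-expressing HEK293 cells was measured by luciferase luminescence 48 h after infection, with compound added 1 h beforehand.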
# [8] = Validation screen for inhibitors of Lassa infection (AID 463096); also: potency is read from the fitted curve at half-maximal effect
# [9] = Inducers of the Endoplasmic Reticulum Stress Response (ERSR) in human glioma: Validation (AID 504836; active = well fitted curve in the direction sought with a large enough effect; an effect the other way counts as inactive or inconclusive; also: 0% is about no effect)
# How it was run: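 Stably transfected U87-MG human glioma cells carrying a GRP78-based luminescent sensor were seeded at 1000 cells/well, pin-dosed with compounds and incubated 16 h. Luciferase reagent was then added, and end-point luminescence was read after 10 min at room temperature.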
# [10] = qHTS profiling of the MIPE4 collection as inhibitors of Plasmodium falciparum (3D7) proliferation (AID 743344; call rule not given here;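 also: scaled between DMSO vehicle wells and 0.29 µM artemisinin as full inhibition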); settings: P. falciparum 3D7 in erythrocytes, SYBR Green DNA fluorescence, 72 h; at 28.5 µM (top of the series) unless noted
# How it was run: (§1)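 Parasite DNA was quantified by SYBR Green I fluorescence (ex 485, em 535 nm) after overnight lysis in saponin/Triton buffer at room temperature. Cultures at 0.3% parasitemia and 2.5% hematocrit were first exposed to compound for 72 h at 37 C; signals were normalised to artemisinin (0.29 uM) and vehicle wells.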
# [11] = qHTS profiling of the MIPE4 collection as inhibitors of Plasmodium falciparum (DD2) proliferation (AID 743345; call rule not given here); settings: P. falciparum Dd2 in erythrocytes, SYBR Green DNA, 72 h; at 28.5 µM (top of the series) unless noted
# How it was run: as §1
# [12] = qHTS profiling of the MIPE4 collection as inhibitors of Plasmodium falciparum (HB3) proliferation (AID 743347; call rule not given here;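 also: plate controls were DMSO vehicle wells for no effect and artemisinin wells for full effect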); settings: P. falciparum HB3 in erythrocytes, SYBR Green DNA, 72 h; at 28.5 µM (top of the series) unless noted
# How it was run: as §1
# [13] = molecular target: Alpha-galactosidase (Coffea arabica) (UniProt Q42656); experiment: Counterscreen for Glucocerebrosidase Inhibitors: qHTS Assay for Coffee Bean alpha-Galactosidase at pH 4.5 (AID 957; active = well fitted curve in the direction sought with a large enough effect; an effect the other way counts as inactive or inconclusive;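 also: plate controls were enzyme alone for no effect and no enzyme for full effect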)
# How it was run: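 Fluorogenic qHTS at pH 4.5 (citrate buffer with Tween-20): 2 nM enzyme, 80 uM 4-MU-alpha-galactoside substrate, compound titrated 0.7 nM to 77 uM, 20 min room temperature. Glycine/NaOH stop; 4-MU read Ex 365/Em 440; Hill-equation AC50 against no-enzyme and enzyme controls.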
# [14] = Confirmatory qHTS for VERO E6 Cytotoxicity Assay: Counterscreen for SARS-CoV-2 CPE Assay (AID 1508605); also: % is scaled to controls: 0 for no effect and ±100 for the full control effect; nearly all actives have a fitted effect of over 60% in size
# Sequence of Nucleoprotein (Lymphocytic choriomeningitis virus (strain Armstrong)) (P09992 whole entry, looked up): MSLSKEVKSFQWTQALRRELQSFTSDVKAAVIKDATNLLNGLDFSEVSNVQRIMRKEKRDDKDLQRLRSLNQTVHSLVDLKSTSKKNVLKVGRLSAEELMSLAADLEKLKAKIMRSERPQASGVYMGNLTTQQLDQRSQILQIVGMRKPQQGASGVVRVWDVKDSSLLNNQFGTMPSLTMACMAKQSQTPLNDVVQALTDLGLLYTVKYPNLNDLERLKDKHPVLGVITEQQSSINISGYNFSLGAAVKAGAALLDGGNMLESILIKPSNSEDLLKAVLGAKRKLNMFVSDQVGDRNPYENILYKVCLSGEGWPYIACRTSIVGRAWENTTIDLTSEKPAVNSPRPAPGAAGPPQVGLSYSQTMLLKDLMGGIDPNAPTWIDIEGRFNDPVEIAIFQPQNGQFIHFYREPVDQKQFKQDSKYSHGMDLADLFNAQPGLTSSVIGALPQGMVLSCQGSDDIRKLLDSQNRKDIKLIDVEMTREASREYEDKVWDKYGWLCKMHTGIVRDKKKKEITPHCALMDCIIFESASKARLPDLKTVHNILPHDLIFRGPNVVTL
# Sequence of Alpha-galactosidase (Coffea arabica) (Q42656 whole entry, looked up): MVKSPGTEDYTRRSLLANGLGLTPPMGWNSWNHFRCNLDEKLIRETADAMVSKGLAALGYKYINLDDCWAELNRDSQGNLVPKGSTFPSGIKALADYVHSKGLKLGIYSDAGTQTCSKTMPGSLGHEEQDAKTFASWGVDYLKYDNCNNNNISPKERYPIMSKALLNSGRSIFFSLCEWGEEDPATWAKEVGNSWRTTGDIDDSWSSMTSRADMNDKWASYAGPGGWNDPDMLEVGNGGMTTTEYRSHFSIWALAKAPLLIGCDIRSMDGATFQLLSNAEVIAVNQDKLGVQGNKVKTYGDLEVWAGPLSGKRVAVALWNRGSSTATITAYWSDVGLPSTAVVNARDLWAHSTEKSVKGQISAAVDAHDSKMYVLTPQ
smiles,measurement,setting,value
C=CC(=O)Nc1ccc2ncnc(Nc3ccc(OCc4cccc(F)c4)c(Cl)c3)c2c1,Potency,[1],968 nM (active)
same,Potency,[2],385 nM (active)
same,Potency,[3],432 nM (active)
same,Potency,[4],inactive
COc1cc(-c2nn(C3CCC(N4CCN(C(C)=O)CC4)CC3)c3ncnc(N)c23)ccc1NC(=O)c1cc2ccccc2n1C (centres undefined),Potency,[1],863 nM (active)
same,Potency,[2],968 nM (active)
same,Potency,[3],685 nM (active)
same,Potency,[5],inactive
CC(=O)ON=C1C(c2c(O)[nH]c3cc(Br)ccc23)=Nc2ccccc21,Potency,[1],1930 nM (active)
same,Potency,[2],inactive
same,Potency,[3],inactive
O=C(Cc1ccc(-c2ccc(OCCN3CCOCC3)cc2)cn1)NCc1ccccc1,Potency,[1],48.5 nM (active)
same,Potency,[2],54.4 nM (active)
same,Potency,[3],137 nM (active)
same,Potency,[6],136 nM (active)
same,"activity change, negative = inhibition",[4],-81.8%
same,Potency,[7],171 nM (active)
COCCOC(=O)C1=C(C)NC2=C(C(=O)CC(c3ccccc3OC)C2)C1c1cccc(O)c1 (centres undefined),Potency,[1],17200 nM (active)
same,Potency,[2],10900 nM (active)
same,Potency,[3],15300 nM (active)
same,Potency,[6],inactive
same,Potency,[5],inactive
CCC1(O)CC2CN(CCc3c([nH]c4ccccc34)[C@@](C(=O)OC)(c3cc4c(cc3OC)N(C)C3[C@]45CCN4CC=C[C@@](CC)([C@@H](OC(C)=O)[C@]3(O)C(=O)OC)[C@H]45)C2)C1 (some centres undefined),Potency,[8],15800 nM (active)
same,outcome,[9],inactive
same,Potency,[1],447 nM (active)
same,Potency,[2],224 nM (active)
same,Potency,[3],708 nM (active)
O=C(C=CC#Cc1cccc(NS(=O)(=O)c2ccccc2)c1)NO,Potency,[1],13700 nM (active)
same,Potency,[2],6850 nM (active)
same,Potency,[3],12200 nM (active)
CCC(C=C[C@@H]1OC(=O)C=C[C@H]1C)=C[C@H](C)CC=CC(C)=C[C@@H](C)C(=O)[C@@H](C)[C@H](O)[C@@H](C)CC(C)=CC(=O)O,Potency,[1],114 nM (active)
same,Potency,[2],144 nM (active)
same,Potency,[3],203 nM (active)
COc1cc([C@@H]2c3cc4c(cc3[C@H](O)[C@H]3COC(=O)[C@@H]23)OCO4)cc(OC)c1OC,"parasite growth, % of DMSO control",[10],52.9%
same,"parasite growth remaining, % of DMSO control (lower = more inhibition)",[11],78.3%
same,"growth, % of control",[12],44.9%
same,Potency,[1],193 nM (active)
same,Potency,[2],344 nM (active)
same,Potency,[3],1090 nM (active)
same,Potency,[6],12100 nM (active)
same,Potency,[4],1260 nM (active)
same,Potency,[7],1710 nM (active)
NCC(=O)Nc1ccc(-n2nc(C(F)(F)F)cc2-c2ccc3c(ccc4ccccc43)c2)cc1,Potency,[1],19300 nM (active)
same,Potency,[2],10900 nM (active)
same,Potency,[3],1720 nM (active)
same,Potency,[6],15200 nM (active)
same,Potency,[7],6070 nM (active)
CCC[C@H](Nc1nc(-c2ccc(NC(=O)NCC)c(OC)c2)ncc1C)c1cccnc1,Potency,[1],38.5 nM (active)
same,Potency,[2],48.5 nM (active)
same,Potency,[3],109 nM (active)
same,"activity change, negative = inhibition",[4],-93.9%
CCc1c2c(nc3ccc(O)cc13)-c1cc3c(c(=O)n1C2)COC(=O)[C@]3(O)CC,Potency,[1],109 nM (active)
same,Potency,[2],243 nM (active)
same,Potency,[3],217 nM (active)
same,"activity change, negative = inhibition",[4],-97.1%
CNC(=O)CN1CCC(Oc2cc3c(Nc4cccc(Cl)c4F)ncnc3cc2OC)CC1,Potency,[1],76.9 nM (active)
same,Potency,[2],30.6 nM (active)
same,Potency,[3],38.5 nM (active)
same,Potency,[5],inactive
same,"activity change, negative = inhibition",[4],-16.1%
COc1ccc2c(c1OC)C(=O)OC2[C@H]1c2c(cc3c(c2OC)OCO3)CCN1C (some centres undefined),outcome,[13],inactive
same,Potency,[1],1530 nM (active)
same,Potency,[2],1530 nM (active)
same,Potency,[3],1370 nM (active)
same,Potency,[5],inactive
O=C(O)Cn1nnc(-c2cc(N3CCC(Oc4cc(F)ccc4Br)CC3)no2)n1,Potency,[1],1530 nM (active)
same,Potency,[2],1720 nM (active)
same,Potency,[3],2730 nM (active)
same,Potency,[5],3550 nM (active)
same,"activity change, negative = inhibition",[4],-56.8%
COc1cc2cc(c1Cl)N(C)C(=O)CC(OC(=O)C(C)N(C)C(C)=O)C1(C)OC1C(C)C1CC(O)(NC(=O)O1)C(OC)C=CC=C(C)C2 (centres undefined),Potency,[1],inactive
same,Potency,[2],inactive
same,Potency,[3],inactive
O=C(Nc1ncc(-c2cc(C(F)F)nn2-c2c(Cl)cccc2Cl)s1)C1CC1,Potency,[1],968 nM (active)
same,Potency,[2],1090 nM (active)
same,Potency,[3],3850 nM (active)
same,Potency,[6],541 nM (active)
same,Potency,[7],1360 nM (active)
CO[C@@H]1[C@@H](O)[C@H](O)[C@@H](n2c3c(Cl)cccc3c3c4c(c5c6cccc(Cl)c6[nH]c5c32)C(=O)NC4=O)O[C@@H]1CO,Potency,[1],1930 nM (active)
same,Potency,[2],2430 nM (active)
same,Potency,[3],3060 nM (active)
Cn1cc(C=CC(=O)c2cccc(F)c2)cc1C=CC(=O)NO,Potency,[1],17200 nM (active)
same,Potency,[2],17200 nM (active)
same,Potency,[3],13700 nM (active)
NC(=O)c1cccc(-c2cc(Nc3ccc(OC(F)(F)F)cc3)ncn2)c1,Potency,[1],inactive
same,Potency,[2],inactive
same,Potency,[3],inactive
same,Potency,[14],inactive
same,Potency,[5],22400 nM (active)

# Source: PubChem BioAssay (NCATS)
